According to ChEMBL document CHEMBL3988442, “University of Dundee, Small-Polar-MMV Screening Library” (2021):
For some assays here: Measured potencies and affinities stand elsewhere.

Tests used:
Design in all cases: scale not given: direction of the effect not stated beside the values
[1] = target: Protein translocase subunit SecA (Escherichia coli (strain K12)) (UniProt P10408); assay: Assay to Identify E. coli SecA ATPase Inhibitors; type: functional; details: 30 µM
[2] = target: T1, Ubiquitin-activating enzyme e1, putative (Leishmania donovani (strain BPK282A1)) (UniProt E9BSI1); assay: Leishmania donovani Ubiquitin Activating Enzyme (LdE1); type: functional; details: 30 µM
T1 sequence (whole entry): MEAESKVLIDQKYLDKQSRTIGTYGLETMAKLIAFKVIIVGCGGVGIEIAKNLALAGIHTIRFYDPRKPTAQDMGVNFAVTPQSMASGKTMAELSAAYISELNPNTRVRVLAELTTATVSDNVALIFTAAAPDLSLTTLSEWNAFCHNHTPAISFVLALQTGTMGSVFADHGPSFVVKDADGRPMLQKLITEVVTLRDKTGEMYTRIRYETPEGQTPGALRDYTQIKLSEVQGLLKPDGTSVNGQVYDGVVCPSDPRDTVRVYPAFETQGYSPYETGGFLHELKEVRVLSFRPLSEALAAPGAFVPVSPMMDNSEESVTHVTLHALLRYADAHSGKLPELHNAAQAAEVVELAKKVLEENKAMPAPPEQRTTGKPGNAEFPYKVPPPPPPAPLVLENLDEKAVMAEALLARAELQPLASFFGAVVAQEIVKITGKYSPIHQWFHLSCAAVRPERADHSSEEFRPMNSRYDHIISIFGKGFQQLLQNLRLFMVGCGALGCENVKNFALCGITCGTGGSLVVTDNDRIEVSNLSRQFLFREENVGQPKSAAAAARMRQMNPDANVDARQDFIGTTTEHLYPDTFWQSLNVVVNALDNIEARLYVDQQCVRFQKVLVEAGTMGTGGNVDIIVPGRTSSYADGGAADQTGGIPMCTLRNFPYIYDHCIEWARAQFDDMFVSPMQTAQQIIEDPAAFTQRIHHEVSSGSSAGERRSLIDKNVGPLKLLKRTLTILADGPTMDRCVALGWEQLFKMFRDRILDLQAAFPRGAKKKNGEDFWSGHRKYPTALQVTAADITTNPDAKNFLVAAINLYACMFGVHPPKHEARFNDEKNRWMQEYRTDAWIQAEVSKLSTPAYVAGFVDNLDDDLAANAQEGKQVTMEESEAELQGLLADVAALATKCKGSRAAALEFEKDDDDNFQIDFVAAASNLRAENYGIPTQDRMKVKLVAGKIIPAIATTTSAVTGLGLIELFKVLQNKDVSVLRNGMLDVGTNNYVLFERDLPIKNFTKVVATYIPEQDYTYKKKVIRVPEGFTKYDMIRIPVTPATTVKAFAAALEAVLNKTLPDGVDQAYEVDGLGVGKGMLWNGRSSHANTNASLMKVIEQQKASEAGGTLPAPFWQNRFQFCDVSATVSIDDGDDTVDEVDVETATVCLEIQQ

[3] = target: AMP-activated protein kinase, AMPK (Homo sapiens) (UniProt P54646+O43741+P54619+Q9UGJ0+Q9Y478+Q13131+Q9UGI9); assay: AMP-dependent Kinase enzyme assay. An in vitro enzyme assay that detects ADP turnover that is directly proportional to AMPK activity. This uses naive AMPK that is activated during the assay with MK-8722; type: functional; details: 30 µM
[4] = target: Sialic acid-binding Ig-like lectin 9 (Homo sapiens) (UniProt Q9Y336); assay: Hs-Siglec9 ALPHAscreen SOP 20170721; details: 10 µM
[5] = system: Trypanosoma cruzi; assay: Trypanosoma cruzi phosphomannomutase and mannose-1-phosphate guanylyltransferase assay; type: functional; details: 10 µM
[6] = target: T2, Arginase-2, mitochondrial (Homo sapiens) (UniProt P78540); assay: in vitro enzyme assay to detect the production of urea directly proportional to the activity of Arginase II; type: functional; details: 33.3 µM; further: in the data most compounds retested in dose-response had high values
T2 sequence (whole entry): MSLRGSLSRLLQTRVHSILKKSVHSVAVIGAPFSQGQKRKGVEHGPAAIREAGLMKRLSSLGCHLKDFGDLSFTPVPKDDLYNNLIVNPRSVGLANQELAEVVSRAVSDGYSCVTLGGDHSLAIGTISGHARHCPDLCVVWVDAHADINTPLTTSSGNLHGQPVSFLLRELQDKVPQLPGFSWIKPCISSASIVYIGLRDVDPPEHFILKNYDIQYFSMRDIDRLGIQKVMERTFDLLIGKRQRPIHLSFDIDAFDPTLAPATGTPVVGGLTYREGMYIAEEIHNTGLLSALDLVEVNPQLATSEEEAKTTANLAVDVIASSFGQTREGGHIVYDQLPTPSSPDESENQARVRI

[7] = target: T3, Proteasome subunit beta (Trypanosoma cruzi) (UniProt O96673); assay: Trypanosoma cruzi proteasome chymotrypsin-like activity (TcProtChymo) assay.; further: in the data most compounds retested in dose-response had high values; type: functional; details: 9.37 µM
T3 sequence (whole entry): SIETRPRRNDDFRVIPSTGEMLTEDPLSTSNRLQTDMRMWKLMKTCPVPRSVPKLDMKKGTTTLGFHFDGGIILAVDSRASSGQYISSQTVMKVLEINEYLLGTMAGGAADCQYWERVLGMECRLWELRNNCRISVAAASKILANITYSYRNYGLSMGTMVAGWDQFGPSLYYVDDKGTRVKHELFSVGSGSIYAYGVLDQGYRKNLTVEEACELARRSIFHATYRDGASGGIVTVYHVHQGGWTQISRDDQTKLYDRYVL

[8] = species: Homo sapiens; assay: To identify inhibition of the IFN signalling (Jak-Stat) pathway via expression of an eGFP reporter gene under the control of an IFN-stimulated response element (ISRE) containing MxA promoter.; type: functional; details: 30 µM
[9] = target: T4, Tyrosyl-tRNA synthetase, putative (Trypanosoma cruzi (strain CL Brener)) (UniProt Q4DSP6); assay: Trypanosoma cruzi tyrosyl tRNA synthetase (TcYRS) _High Tyrosine SOP; type: functional; details: 30 µM; further: in the data most compounds retested in dose-response had high values
T4 sequence (whole entry): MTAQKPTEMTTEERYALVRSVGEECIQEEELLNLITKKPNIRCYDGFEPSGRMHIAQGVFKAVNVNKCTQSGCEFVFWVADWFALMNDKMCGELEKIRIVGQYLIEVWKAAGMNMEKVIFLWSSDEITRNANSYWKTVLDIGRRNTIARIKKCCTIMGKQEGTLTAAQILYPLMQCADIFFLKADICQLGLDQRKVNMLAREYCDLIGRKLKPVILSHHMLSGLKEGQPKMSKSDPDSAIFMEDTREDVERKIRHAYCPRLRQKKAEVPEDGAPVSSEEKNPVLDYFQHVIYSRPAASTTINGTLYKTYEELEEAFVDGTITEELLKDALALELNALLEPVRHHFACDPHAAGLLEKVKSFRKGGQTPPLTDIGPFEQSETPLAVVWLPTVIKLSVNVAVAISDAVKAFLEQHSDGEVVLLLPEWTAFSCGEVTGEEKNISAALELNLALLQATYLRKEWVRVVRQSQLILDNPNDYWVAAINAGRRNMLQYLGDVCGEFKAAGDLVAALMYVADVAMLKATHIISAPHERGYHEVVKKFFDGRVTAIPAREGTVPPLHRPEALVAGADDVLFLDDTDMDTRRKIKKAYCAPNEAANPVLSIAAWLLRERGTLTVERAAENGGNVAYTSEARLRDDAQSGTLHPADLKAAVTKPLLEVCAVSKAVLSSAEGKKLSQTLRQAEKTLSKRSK

[10] = target: T4, Tyrosyl-tRNA synthetase, putative (Trypanosoma cruzi (strain CL Brener)); assay: Trypanosoma cruzi tyrosyl tRNA synthetase (TcYRS) SOP; type: functional; details: 30 µM
[11] = target: Chromo domain-containing protein 1 (Saccharomyces cerevisiae (strain ATCC 204508 / S288c) (Baker's yeast)) (UniProt P32657); assay: ScCHD-1 Enzyme Inhibition Assay; type: functional; details: 30 µM; further: in the data most compounds retested in dose-response had high values
Chromo domain-containing protein 1 (Saccharomyces cerevisiae (strain ATCC 204508 / S288c) (Baker's yeast)), sequence (P32657 whole entry, the tested form may be a part): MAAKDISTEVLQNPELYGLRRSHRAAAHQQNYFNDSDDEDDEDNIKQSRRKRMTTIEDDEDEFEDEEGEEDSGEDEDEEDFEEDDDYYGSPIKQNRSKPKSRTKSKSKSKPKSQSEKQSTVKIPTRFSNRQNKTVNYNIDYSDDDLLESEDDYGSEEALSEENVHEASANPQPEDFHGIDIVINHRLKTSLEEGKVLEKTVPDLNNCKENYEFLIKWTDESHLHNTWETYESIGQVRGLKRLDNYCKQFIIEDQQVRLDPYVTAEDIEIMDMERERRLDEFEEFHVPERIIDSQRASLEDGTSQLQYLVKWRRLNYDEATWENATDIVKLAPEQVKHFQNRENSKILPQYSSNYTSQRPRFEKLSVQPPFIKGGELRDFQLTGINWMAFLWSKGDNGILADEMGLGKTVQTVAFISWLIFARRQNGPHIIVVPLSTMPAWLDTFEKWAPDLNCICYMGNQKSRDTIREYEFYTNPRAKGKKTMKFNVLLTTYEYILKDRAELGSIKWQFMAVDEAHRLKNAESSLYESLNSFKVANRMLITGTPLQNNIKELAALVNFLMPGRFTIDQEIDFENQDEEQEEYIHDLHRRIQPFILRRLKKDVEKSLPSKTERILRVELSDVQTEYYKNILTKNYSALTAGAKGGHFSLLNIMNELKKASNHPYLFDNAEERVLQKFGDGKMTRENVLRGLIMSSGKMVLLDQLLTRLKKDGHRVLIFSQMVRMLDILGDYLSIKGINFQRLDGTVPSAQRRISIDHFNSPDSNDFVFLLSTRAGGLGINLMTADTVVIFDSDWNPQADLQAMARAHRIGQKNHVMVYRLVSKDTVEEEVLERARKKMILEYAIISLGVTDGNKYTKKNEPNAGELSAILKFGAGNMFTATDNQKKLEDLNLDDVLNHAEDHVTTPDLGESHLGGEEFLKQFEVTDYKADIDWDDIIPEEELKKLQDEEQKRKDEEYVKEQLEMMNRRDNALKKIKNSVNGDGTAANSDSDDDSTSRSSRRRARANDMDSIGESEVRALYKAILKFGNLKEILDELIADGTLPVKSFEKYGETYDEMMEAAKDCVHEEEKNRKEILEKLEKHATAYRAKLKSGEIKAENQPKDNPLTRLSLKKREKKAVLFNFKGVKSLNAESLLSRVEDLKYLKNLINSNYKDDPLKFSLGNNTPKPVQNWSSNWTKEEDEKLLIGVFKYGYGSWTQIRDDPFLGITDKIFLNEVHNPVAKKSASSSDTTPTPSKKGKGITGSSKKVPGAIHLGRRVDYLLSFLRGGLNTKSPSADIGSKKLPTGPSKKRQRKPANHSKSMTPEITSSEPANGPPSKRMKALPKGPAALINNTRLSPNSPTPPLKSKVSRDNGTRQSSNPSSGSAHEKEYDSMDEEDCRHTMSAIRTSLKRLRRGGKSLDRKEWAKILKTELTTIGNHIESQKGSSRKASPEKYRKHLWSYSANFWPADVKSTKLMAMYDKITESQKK

Sialic acid-binding Ig-like lectin 9 (Homo sapiens), sequence (Q9Y336 whole entry): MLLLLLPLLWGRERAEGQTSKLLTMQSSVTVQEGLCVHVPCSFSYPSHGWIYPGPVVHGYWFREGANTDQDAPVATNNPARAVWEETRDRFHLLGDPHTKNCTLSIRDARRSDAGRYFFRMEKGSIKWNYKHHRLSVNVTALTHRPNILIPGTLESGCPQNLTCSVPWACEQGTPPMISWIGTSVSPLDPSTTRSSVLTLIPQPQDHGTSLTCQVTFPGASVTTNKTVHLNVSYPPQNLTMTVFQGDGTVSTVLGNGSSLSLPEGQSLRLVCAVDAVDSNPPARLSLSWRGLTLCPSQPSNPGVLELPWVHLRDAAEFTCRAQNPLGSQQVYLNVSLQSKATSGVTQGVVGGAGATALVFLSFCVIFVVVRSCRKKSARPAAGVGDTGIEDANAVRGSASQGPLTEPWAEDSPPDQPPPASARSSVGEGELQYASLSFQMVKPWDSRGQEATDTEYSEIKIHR
Protein translocase subunit SecA (Escherichia coli (strain K12)), sequence (P10408 whole entry): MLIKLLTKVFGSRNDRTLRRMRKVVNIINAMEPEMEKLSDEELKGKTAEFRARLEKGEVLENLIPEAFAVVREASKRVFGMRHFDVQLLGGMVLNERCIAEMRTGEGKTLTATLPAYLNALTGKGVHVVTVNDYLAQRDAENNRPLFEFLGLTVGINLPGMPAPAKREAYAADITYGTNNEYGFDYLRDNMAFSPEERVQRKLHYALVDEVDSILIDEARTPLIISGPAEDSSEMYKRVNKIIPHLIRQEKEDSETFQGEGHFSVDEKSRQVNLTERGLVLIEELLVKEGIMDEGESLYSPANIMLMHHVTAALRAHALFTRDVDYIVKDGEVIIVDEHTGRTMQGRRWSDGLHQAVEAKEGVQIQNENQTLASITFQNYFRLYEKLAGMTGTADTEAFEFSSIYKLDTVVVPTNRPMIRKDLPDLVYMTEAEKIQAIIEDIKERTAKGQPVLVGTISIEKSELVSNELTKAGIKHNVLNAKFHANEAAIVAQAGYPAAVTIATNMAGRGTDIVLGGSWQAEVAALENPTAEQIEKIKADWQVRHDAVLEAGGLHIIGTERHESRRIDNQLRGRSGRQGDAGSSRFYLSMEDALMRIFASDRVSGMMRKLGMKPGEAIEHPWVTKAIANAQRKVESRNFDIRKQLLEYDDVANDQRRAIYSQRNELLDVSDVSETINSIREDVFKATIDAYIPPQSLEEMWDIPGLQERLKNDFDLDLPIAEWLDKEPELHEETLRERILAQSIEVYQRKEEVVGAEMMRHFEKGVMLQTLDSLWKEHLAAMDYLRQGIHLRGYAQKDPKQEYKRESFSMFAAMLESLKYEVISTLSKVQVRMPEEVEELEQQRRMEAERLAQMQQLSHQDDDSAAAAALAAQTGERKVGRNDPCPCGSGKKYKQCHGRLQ

| Compound | Percent Effect [1] [%] | Percent Effect [2] [%] | Percent Effect [3] [%] | Percent Effect [4] [%] | Percent Effect [5] [%] | Percent Effect [6] [%] | Percent Effect [7] [%] | Percent Effect [8] [%] | Percent Effect [9] [%] | Percent Effect [10] [%] | Percent Effect [11] [%] |
| --- | --- | --- | --- | --- | --- | --- | --- | --- | --- | --- | --- |
| Cc1cccc(CN2CCc3c(nc(N4CCC(C)CC4)[nH]c3=O)C2)n1 | -4.27 | 4.05 | 14.3 | 2.26 | 4.15 | -0.696 | 5.3 | -12.8 | 8.6 | 14.3 | -8.43 |
| Cc1cc(C)n(C2CCCN(C(=O)c3ccc(F)cc3F)C2)n1 (configuration not stated) | -11.1 | -5.41 | -1.04 | 0.0778 | -3.91 | -3.75 | 7.02 | -1.41 | 5.94 | 6.1 | 2.92 |
| CN1CCc2onc(CNc3ncccn3)c2C1 | -7.63 | 2.67 | 0.141 | -6.27 | -7.53 | -53.9 | 3.25 | 3.62 | 0 | 5 | -6.01 |
| c1nc2c(c(C3CC3)n1)CCN(Cc1ccoc1)CC2 | 0.0846 | 19.2 | -4.87 | 5.4 | 5.56 | -0.798 | 6.59 | 5.88 | 8.33 | 23.5 | -3.03 |
| CN(C)C(=O)CS(=O)(=O)Cc1cc(Cl)c2c(c1)OCCCO2 | -5 | 18.4 | 2.36 | -11.3 | -4.2 | 3.24 | 6.68 | 3.48 | 1.48 | -8.64 | -7.42 |
| CC(O)CN(CC(=O)NC(=O)NC1CC1)c1ccccc1 (configuration not stated) | -7.41 | 15.6 | -2.19 | -7.69 | -2.64 | -3.16 | 3.64 | 6.08 | 5.71 | 2.35 | -17.8 |
| O=C(c1cc(COc2ccc3c(c2)OCO3)[nH]n1)N1CCOCC1 | -8.28 | -2.74 | 9.08 | -1.9 | -4.37 | 0.798 | 7.45 | 6.61 | -3.12 | -3.7 | -5.41 |
| Nc1nccc(N2CCC(Cc3ccccc3Cl)(C(=O)O)CC2)n1 | -1.91 | 16.2 | -3.46 | 22.5 | 6.56 | 9.52 | 18.1 | -0.891 | 5.82 | 21.9 | -7.9 |
| CN(Cc1ccsc1)C(=O)Nc1ccc(S(C)(=O)=O)nc1 | -2.7 | 22.8 | -11.6 | -5.34 | 4.63 | -3.04 | 10.6 | 5.01 | 9.36 | 24.1 | -6.57 |
| Cc1nn(C)c(C)c1C1CCCN1C(=O)CCc1cscn1 (configuration not stated) | -2.32 | -5.26 | -4.9 | 0.0636 | 0.467 | 0.36 | 6.18 | -8.57 | 1.48 | 1.24 | 2.83 |
| Cc1nn(C)c(C)c1C1COCCN1C(=O)c1cnc(N)c(Cl)c1 (configuration not stated) | -2.77 | 23.4 | 2.76 | -1.47 | -2.62 | 0.356 | 10.1 | 4.22 | 3.88 | 19.5 | -7.54 |
| Cc1ccc(C2COCCN2C(=O)c2ccc(N(C)C)cc2)o1 (configuration not stated) | -1.88 | 10.7 | -8.36 | 13.4 | 3.02 | 13.5 | 15.9 | 19.2 | 2.73 | 18.5 | -4.41 |
| O=C(c1nn(-c2ccccc2F)cc1O)N1CCCC1 | -5 | -10.8 | -2.23 | 3.15 | -3.62 | -0.185 | -6.1 | 5.03 | -6.93 | -8.54 | 4.21 |
| CC(C)CCN1CCN(Cc2nc(C3CC3)no2)CC1 | -7.83 | -2.7 | 1.67 | -0.524 | 1.17 | -0.417 | 9.38 | 2.9 | 2.97 | -3.66 | -0.984 |
| CCc1ccccc1CN1CC[C@@H](NC(=O)c2cccnc2)[C@H](O)C1 | -2.67 | 1.39 | -0.714 | 6.65 | 8.26 | 0 | 12.8 | -21.1 | 3.16 | 10.3 | -3.67 |
| Cc1csc(N2CCCN(C(=O)C(C(C)C)n3cncn3)CC2)n1 (configuration not stated) | -1.03 | 13.5 | 0.997 | -3.98 | -5.29 | 3.51 | 10.9 | 19.3 | 6.93 | 15.8 | -2.71 |
| CN1CCC(Oc2ccc(NC(=O)c3cccc(Cl)c3)cc2)CC1 | -5.92 | 0 | 6.08 | 4.72 | 3.05 | 19.3 | 10.2 | 12.9 | -5.38 | 1.24 | -3.75 |
| CN1CCC(Cc2cc(Nc3ncccn3)ncn2)CC1 | -1.87 | 6.76 | 11.2 | 0.0242 | -1.98 | -1.16 | 2.34 | 6.81 | 4.3 | 9.09 | -10.4 |
| CCc1nc(CCNC(=O)C2CCOC2)sc1C (configuration not stated) | -4.95 | 8.11 | -4.04 | 10.6 | 1.76 | 3.75 | 5.5 | 9.42 | 6.93 | 8.54 | -0.947 |
| COc1c(C2CCCN2C(=O)c2cccc(C(N)=O)c2)c(C)nn1C (configuration not stated) | -6.26 | 10.4 | 7.89 | -11.9 | -5.19 | -2.32 | 3.96 | 17.6 | 0 | 2.35 | -17.8 |
| Cn1cnnc1C1CCCN(C(=O)NCCOc2ccccc2)C1 (configuration not stated) | -3.04 | 23.4 | 1.73 | -22.3 | 4.8 | -1.47 | 15.9 | 16.1 | 5.71 | 21.2 | -12 |
| N#Cc1ccnc(N2CCN(C(=O)Cc3ccc4c(c3)CCO4)CC2)c1 | -5.74 | 21.1 | -3.75 | 4.19 | 5.83 | 0 | 13.4 | 1.61 | 2.45 | 19.5 | -11.9 |
